Test results from PubChem BioAssay AID743201 (The Scripps Research Institute Molecular Screening Center, 2013).
About 420 (28%) of roughly 1,500 compounds were called active. A selection follows. Unmarked numbers belong to inactive results. Cut-off read from the data, not from the text of the source: active = inhibition above about 9.5%; inactive = the rest.

test: LD9 cell viability loss – luminescence, high throughput, cytotoxicity control for cell surface PrPc inhibitor project (AID 743201); settings: LD9 cells cytotoxicity, at 13.8 µM, stronger effect = higher value

Structure (SMILES) | inhibition
COc1ccc2c(Cl)c(-c3nnco3)sc2c1 | 0.91%
CC(=O)N1CCCc2cc(S(=O)(=O)N3CCCC(C(=O)NCc4ccc(Cl)cc4)C3)ccc21 (stereo not drawn) | 4.27%
CC(=O)c1sc2nc(SCC(=O)N3CCCCC3)[nH]c(=O)c2c1C | -4.99%
Cn1c(=S)sc2ccc3ccccc3c21 | -9.96%
CC(=O)N1c2ccc(S(=O)(=O)N3CCCC(C(=O)Nc4cccc(F)c4)C3)cc2CC1C (stereo not drawn) | 10.8% (active)
Fc1ccc2[nH]c3c(N4CCSCC4)ncnc3c2c1 | 49.1% (active)
CCCCCCCCCCCCn1ccc(=N)cc1 | 33.6% (active)
CN(C)CCNC(=O)c1ccc(Cl)c2cc3ccccc3nc12 | 62.4% (active)
N#Cc1ccc(OCC(=O)Nc2nc(-c3ccccn3)cs2)cc1 | 6.29%
Cc1nc(/N=C(\N)NC(=O)NC2CCCCC2)nc2ccccc12 | 13.3% (active)
Cc1sc2ncnc(SCC(=O)Nc3ccc(CN4CCCC4)cc3)c2c1C | 4.39%
Cc1ccnc(NC(=O)C2CCN(S(=O)(=O)c3c(C)c(C)cc(C)c3C)CC2)c1 | -5.26%
CCCOc1ccc(C2C(C(=O)c3ccc(C)o3)=C(O)C(=O)N2CCCn2ccnc2)cc1 (stereo not drawn) | -8.43%
CCCc1nc(SCC(=O)Nc2ccc(S(=O)(=O)N(C)C)cc2)c2ccccc2n1 | 11.4% (active)
Cc1ccc(Oc2cnn(-c3ccccc3)c(=O)c2Br)cc1 | -5.84%
COc1ccc(C(=O)Nc2nc(-c3ccc(S(=O)(=O)N4CCOCC4)cc3)cs2)cc1 | 24.7% (active)
O=C(Cc1ccccc1)Nc1cccc(NC(=O)c2ccccc2)c1 | -4%
O=C(Nc1cccn(Cc2ccccc2Cl)c1=O)NC1CCCCC1 | -0.08%
CO[C@H]([C@H](C)/C=C/N(C)C=O)[C@@H](C)C(=O)CC[C@H](C)[C@H](O)[C@H](C)[C@H]1OC(=O)/C=C/C(C)=C/[C@H](O)[C@H](OC)C[C@@H]2C=CC[C@@H](C[C@H](OC)[C@@]3(CO3)[C@@H](OC)C[C@@H](OC)[C@@H]1C)O2 | 22.6% (active)
O=C(Nc1ccc(N2CCN(C(=O)c3ccccc3)CC2)c(Cl)c1)c1cccnc1 | 10.4% (active)
COc1cccc2sc3cc(NCC[C@@H]4CCCN4C)ccc3c(=O)c12 | 3.87%

Structure (SMILES) | inhibition
Cc1ccc(NC(=O)c2sc3nc(N)c(C#N)cc3c2N)cc1 | 14.7% (active)
N#Cc1c(-c2cccs2)nc(SCC(=O)c2ccc(Br)cc2)[nH]c1=O | -2.36%
CC(=O)c1nc(N2C(=O)C3CC=C(C)CC3C2=O)sc1C (stereo not drawn) | -5.65%
CC1(C)Cc2ccccc2-c2[nH]c(=S)[nH]c(=O)c21 | 0.24%
COc1ccc(NC(=O)COC(=O)CNC(=O)C2CCCCC2)cc1 | -1.65%
Cc1cccc(CS(=O)(=O)c2ncc(Cl)c(C(=O)Nc3ccc(F)cc3)n2)c1 | 97.1% (active)
O=C(Oc1ccccc1)Oc1ccc2c(c1)oc(=O)c1ccccc12 | -2.43%
Cc1cccc(NC(=O)c2nc(S(=O)(=O)Cc3ccccc3)ncc2Cl)c1 | 88.2% (active)
O=C(NC(Nc1nc2ccc([N+](=O)[O-])cc2s1)(C(F)(F)F)C(F)(F)F)c1ccccc1 | 60.2% (active)
O=C(c1ccc(F)cc1)c1cn(Cc2ccc(F)cc2)c2cc3c(cc2c1=O)OCCO3 | 0.17%
CCOC(=O)c1c(-c2ccccc2)oc2cc(Br)c(O)cc12 | -6.88%
COc1ccc(S(=O)(=O)N2CCOCC2)cc1NC(=O)CSc1ncnc2ccccc12 | -10%
COC(=O)Cc1[nH]n(-c2nc3ccccc3s2)c(=O)c1C(C)=Nc1ccc(OC)cc1 | -5.36%
CCOC(=O)c1c(C)[nH]c(=S)c(C#N)c1-c1ccccc1 | -0.71%
Cc1ccsc1C(=O)OCC(=O)Nc1cccc(F)c1 | -2.87%
Cc1cc2ccccc2n1CCNC(=O)COc1ccc2ccccc2c1 | 3.16%
Cc1cc2cc(CNC(=O)c3ccc(S(=O)(=O)N4CCOCC4)cc3)ccc2[nH]1 | -3.01%
CN1/C(=C\C(=O)c2oc3ccccc3c2N)C(C)(C)c2ccccc21 | 7.55%
O=C(CC(O)(C(F)(F)F)C(F)(F)F)Nc1ccc(Cl)c(Cl)c1 | 59.4% (active)
Cc1[nH]n(-c2ccccc2)c(=O)c1/C=N/NC(=O)c1ccoc1C | 21.3% (active)
NC(=O)C1CCN(Cc2nc3c(Br)cc(Br)cc3c(=O)[nH]2)CC1 | -0.26%

Structure (SMILES) | inhibition
CCc1nc(SCC(=O)NNC(=O)c2ccc(C)cc2)c2ccccc2n1 | -9.92%
COC(=O)CSc1nc(C2CC2)nc2ccccc12 | 2.09%
CCCCNc1c(-c2cccc(Sc3ccc(OC)cc3)c2)nc2ccccn12 | 17.3% (active)
N#C/C=C1\Sc2ccccc2C(=O)N1CC(=O)N1CCN(S(=O)(=O)c2ccccc2)CC1 | -0.34%
FC(F)(F)c1cccc(NC(=S)OC2CCC23CCC(c2ccccc2)CC3)c1 (stereo not drawn) | 6.03%
CC(=O)Nc1cccc(OCC(=O)/C=C2\N(C)c3ccccc3C2(C)C)c1 | 13.8% (active)
COc1cc(-n2c(=S)[nH]c3ccc(C)cc3c2=O)c(Cl)cc1Cl | -3.19%
CCCCCCCCn1c2c(c(=N)c3c1CCC3)CCCC2 | 27.8% (active)
O=c1[nH]cccc1-c1nc2ccccc2n1Cc1ccc(Cl)cc1 | 18% (active)
O=C(/C=C/c1ccc([N+](=O)[O-])o1)NNC(=O)c1ccc(F)cc1 | 81% (active)
O=C(Nc1ccc(C2CC2(Cl)Cl)cc1)c1cccc([N+](=O)[O-])c1 (stereo not drawn) | 22.1% (active)
COc1ccc(OC)c(NC(=O)c2cc(-c3cc(F)ccc3OCC3CCCO3)n[nH]2)c1 (stereo not drawn) | 6.36%
CC(=O)N1CCCc2cc(S(=O)(=O)N3CCCC(C(=O)N4CCN(c5cccc(Cl)c5)CC4)C3)ccc21 (stereo not drawn) | 24.1% (active)
Cc1ccc(CNC(=O)Nc2nnc([C@H]3C[C@H](O)[C@@H](CO)O3)s2)cc1 | -1.07%
O=C(COC(=O)c1ccccc1SCC(=O)NC1CCCCC1)NC1CCCCC1 | -4.15%
C=CCNC(=O)CSc1nc2scc(-c3ccco3)c2c(=O)n1CC=C | -1.71%
CCC(C)(O)C(=O)OC1C(=O)OC2CC3C(C)=CC(=O)C(O)C3(C)C3C4(O)OCC23C1C(C)C4O (stereo not drawn) | 31.5% (active)
O=C1CCCC2=C1C(c1cccs1)n1nc(SCc3ccccc3)nc1N2 (stereo not drawn) | -3.22%
Cc1ccc(CSc2ccc(S(=O)(=O)N3CCCCC3)cn2)cc1 | -3.1%
CCc1c(C)nc2cc(-c3cccs3)[nH]n2c1=O | -5.48%
CCCCC(=O)NC(c1ccc(OC)c(OC)c1)c1ccc2cccnc2c1O (stereo not drawn) | 34.6% (active)
